The text below walks through data of PubChem BioAssay.

The experiment in a line: probe aLefty2 binding to arrayed compounds – biochemical, biotinylated probe, 635/667 nm fluorescence, primary screen (AID 1094).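 Note: score merges spot fluorescence near 667 nm with spot signal-to-noise ratio.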 As to conditions: small-molecule microarray, higher = more signal.
Take `CCOC(=O)C=Cc1cc(F)ccc1O`: the composite z-score is -0.0446. For the compound `[N-]=[N+]=Nc1ccccc1[C@@H]1OC(c2ccc(OCCCO)cc2)=N[C@]1(Cc1ccccc1)C(=O)NCc1ccccc1`, the composite z-score was determined as 0.298.

Turning to `Cc1ccccc1C(O)C1C=CC2C(=O)NC(=O)C2N1Nc1ccc(Cl)cc1Cl` (stereo not given), the composite z-score came to 0.106. For `COc1ccc([Si](C)(C)[C@H]2[C@H](CCO)O[C@@]3(C(=O)N(Cc4ccccc4)c4ccc(N5CCOC5=O)cc43)[C@@H]2C)cc1`, the composite z-score is -0.0769. In turn, `COCC1C2CC[C@H]3C(OCc4ccc(OC)cc4)OC[C@]4(C)[C@H]3C2=C(CN4C(=O)OC(C)(C)C)[C@H](C)C1COC` (stereo not given in full) gave a composite z-score of 0.0359.

In turn, `COCCOC(=O)N1C(=O)[C@@]2(c3cc(C#CC4(O)CCCCCC4)ccc31)[C@H](C(=O)N1CCN(c3ncccn3)CC1)[C@H]1C(=O)O[C@H](c3ccccc3)[C@H](c3ccccc3)N1[C@@H]2c1ccccc1OCCO` returned a composite z-score of -0.0795. To `COc1ccc(C(=O)Nc2cccc(CN3C(=O)[C@@]4(O[C@@H](CC(=O)N(CCO)Cc5ccccc5)[C@H]([Si](C)(C)c5ccc(OC)cc5)[C@H]4C)c4ccccc43)c2)cc1` belongs -0.175. For the compound `COCCOC(=O)N1C(=O)[C@@]2(c3cc(C#CCNC(N)=O)ccc31)[C@H](c1ccc(O)cc1)N1[C@H](c3ccccc3)[C@H](c3ccccc3)OC(=O)[C@H]1[C@@H]2C(N)=O`, the composite z-score is -0.294. Compound `O=C1C2C=CC(C(O)c3cccc(O)c3)N(Nc3ccccc3)C2C(=O)N1c1ccccc1` (stereo not given) displayed a composite z-score of 0.005. Turning to `COc1ccc([Si](C)(C)[C@@H]2[C@@H](CC(=O)N3Cc4ccccc4C[C@H]3CO)O[C@]3(C(=O)N(c4ccccc4)c4ccccc43)[C@H]2C)cc1`, the composite z-score stood at 0.541.
